Test results taken from PubChem BioAssay AID624037 (The Scripps Research Institute Molecular Screening Center, 2012).
Out of some 360,000 compounds screened, about 700 (0.19%) were called active.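 How the source made its calls: active means activation above the run's mean over test compounds plus 3 SD (cut at about 23% in these data); inactive means the rest.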 The entries come from a sample that favours actives as a whole.

Biological target: Muscarinic acetylcholine receptor M5 (Homo sapiens) (UniProt P08912)
Test: CHRM5 activators raising intracellular calcium – CHO-K1 cells, Fluo-8 calcium fluorescence, primary screen (AID 624037);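 further: signal is peak over basal fluorescence ratio across the kinetic read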
Settings: CHO-K1 hM5 cells, at 3 µM, active compounds read high, 0% DMSO wells, 100% maximal acetylcholine response

Sequence of Muscarinic acetylcholine receptor M5 (Homo sapiens) (P08912 whole entry, looked up): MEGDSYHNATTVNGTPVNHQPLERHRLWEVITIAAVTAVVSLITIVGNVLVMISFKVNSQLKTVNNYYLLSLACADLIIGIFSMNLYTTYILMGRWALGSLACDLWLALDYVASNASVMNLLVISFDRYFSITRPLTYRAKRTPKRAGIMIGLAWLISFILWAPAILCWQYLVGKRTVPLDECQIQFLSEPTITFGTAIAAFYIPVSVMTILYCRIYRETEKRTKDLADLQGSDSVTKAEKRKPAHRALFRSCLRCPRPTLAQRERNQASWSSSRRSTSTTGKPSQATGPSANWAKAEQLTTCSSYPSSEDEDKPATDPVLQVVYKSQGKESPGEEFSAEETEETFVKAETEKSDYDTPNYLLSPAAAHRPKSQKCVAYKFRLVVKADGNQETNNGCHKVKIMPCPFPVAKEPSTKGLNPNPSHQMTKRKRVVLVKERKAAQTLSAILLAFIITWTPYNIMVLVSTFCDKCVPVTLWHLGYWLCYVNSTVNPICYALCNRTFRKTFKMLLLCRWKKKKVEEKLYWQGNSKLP

activation, inactive:
O=C(Nc1cccc(Cl)c1)c1cc(S(=O)(=O)N2CCCCC2)c[nH]1 4.63%, Cc1cc2c(cc1S(=O)(=O)CCC(=O)NCc1ccccc1)OCC(=O)N2 0.35%, CC1CN(c2cc(=O)n(Cc3ccc(F)cc3)c(=O)[nH]2)CC(C)O1 (centres undefined) 1.48%, COc1cc(=O)[nH]c(=O)n1C(=O)Cc1ccccc1 -1.68%, CC(=O)Nc1ccc(S(=O)(=O)N(C)c2ccc(OCC(=O)OCC(=O)N3CCCCC3)cc2)cc1 0.4%, CCOC(=O)CNc1nc2ccccc2n2c(C)nnc12 1.28%, Cc1cccc(N=C2NC(=O)CS2)c1C 2.4%, COC(=O)c1c(NC(=O)c2ccccc2F)sc2c1C(C(=O)OC)CC2 (centres undefined) 0.55%, CC#CC[N+](C)(C)CCCCCC -16.5%, COc1ccc(NC(=O)CCS(=O)(=O)c2cc3c(cc2Cl)NC(=O)CO3)cc1OC -3.81%, COc1ccc(CN(C)C(=S)Nc2ccc(Cl)cc2Cl)cc1 -4.4%, CCCCC(=O)Nc1ccc2c(c1)C(=O)NC2=O -1.75%, CN(C)c1ccc(C(CNC(=O)c2ccc(F)cc2)c2c[nH]c3ccccc23)cc1 (centres undefined) -4.52%, C/C=C/c1ccc(OCC(=O)OCC(=O)Nc2c(C)nn(-c3ccccc3)c2C)c(OC)c1 0.8%, O=C1C(=O)N(c2ccccc2)c2ccccc21 15.5%, Cc1ccc(S(=O)(=O)N2C[C@H]3n4c(=O)ccc(=O)n4C[C@H](OC(=O)NC4CCCC4)[C@@]3(O)C2)cc1 0.5%, CN(Cc1ccccc1)C(=O)COC(=O)/C=C/c1ccc2c(c1)OCO2 0.5%, Nc1ccc2c(c1)C(=Cc1cccnc1)c1ccccc1-2 -7.37%, CCC(=C/c1sc2ccc3ccccc3c2[n+]1C)/C=C1\Sc2ccc3ccccc3c2N1C 1.63%, COc1cccc(C(=O)NNC(=O)/C=C/c2ccccc2)c1 -2.95%, CCOC(=O)C=Cc1ccc(C(=O)OCC)[nH]1 5.25%, COC(=O)c1sccc1-n1cccc1C(=O)C(=O)N1CCCCC1 -2.31%, N#CC1(NC(=O)COC(=O)CCN=C2NS(=O)(=O)c3ccccc32)CCCCC1 -5.2%

activation, active:
Cc1nn(C)cc1N1C(=O)c2cccc3c(N)ccc(c23)C1=O 91.9%
